TDP1 cell CPT: qHTS for Inhibitors of human tyrosyl-DNA phosphodiesterase 1 (TDP1): qHTS in cells in presence of CPT. chicken DT40 Tdp1-/-;hTDP1 cells + 20 nM CPT, ATP luminescence, 48 h. hit rate 12% among 420,000. Potency, µM (highest dose often 46.2 µM), for the others: top-dose activity change, negative = growth inhibition, actives largely listed as inhibitors. AID 686979, 2013; also: potency is read from the fitted curve at half-maximal effect; % is scaled to controls: 0 for no effect and ±100 for the full control effect; nearly all actives have a fitted effect of over 55% in size
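Chicken DT40 Tdp1-/- cells stably complemented with human TDP1 were seeded at 400 cells/well in medium containing 20 nM camptothecin, exposed to pin-transferred compounds, and grown at 37 °C for at least 48 hr. Viability was read as ATP luminescence.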
IL-1B inflam inh: qHTS for Inhibitors of Inflammasome Signaling: IL-1-beta AlphaLISA Primary Screen; THP-1 LPS/ATP IL-1B secretion, AlphaLISA, 16 h; stronger effect = lower value; activity change, % at 57.5 µM; hit rate 4.7% among 360,000; AID 743279, 2014; in the data active = activity change below about -50%; inconclusive = mostly about -30% to -49%; also: % is scaled to controls: 0 for no effect and ±100 for the full control effect
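Secreted IL-1B measured by AlphaLISA bead assay after 16 h compound exposure of THP-1 cells; compounds (final up to 57.5 uM) added 1 h before LPS (250 ng/mL) and ATP (1.25 mM) stimulation; lower signal means less secretion.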
TDP1 cell noCPT: qHTS for Inhibitors of human tyrosyl-DNA phosphodiesterase 1 (TDP1): qHTS in cells in absence of CPT; AID 686978, 2013; hit rate 15% among 420,000; Potency, µM (titrated, usually from 46.2 µM), inactives show at the highest dose activity change, negative = growth inhibition, hits mostly inhibitors; DT40 Tdp1-/- hTDP1 cells, no CPT, ATP luminescence, 48 h; also: potency is read from the fitted curve at half-maximal effect; % is scaled to controls: 0 for no effect and ±100 for the full control effect; nearly all actives have a fitted effect of over 55% in size
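A cellular qHTS used chicken DT40 cells lacking endogenous Tdp1 but carrying stably transfected human TDP1. Compounds were applied without camptothecin, and cell growth kinetics were judged by ATP-dependent luminescence after ≥48 hr.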
TGFb SMAD3 inh: qHTS for Inhibitors of TGF-b. HepG2 CAGA-GFP TGF-b/SMAD3 reporter, GFP fluorescence, 18 h; TGF-beta stimulated, 500 pg/mL final. Potency, µM (titrated, usually from 46.1 µM), without a hit: at the highest dose activity, negative = inhibition, actives largely listed as inhibitors. hit rate 1.2% among 410,000. AID 588855, 2011; also: potency is read from the fitted curve at half-maximal effect; % is scaled to controls: 0 for no effect and ±100 for the full control effect; nearly all actives have a fitted effect of over 65% in size
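HEPG2 CAGA-GFP reporter cells (1000/well, DMEM with 1% FBS) received compounds, then recombinant TGF-beta at 500 pg/mL final for 18 hours at 37 degrees C. Per-cell GFP summed per well was normalised to unstimulated and stimulated DMSO controls before curve fitting.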
TDP1 inh: qHTS Assay for Inhibitors of Tyrosyl-DNA Phosphodiesterase (TDP1); Tyrosyl-DNA phosphodiesterase 1 (Homo sapiens), Q9NUW8; recombinant TDP1, AlphaScreen DNA substrate cleavage; Potency, µM (doses to about 130 µM), for the others: at the highest dose activity change, negative = inhibition, hits mostly inhibitors; hit rate 0.28% among 350,000; AID 485290, 2010; also: potency is read from the fitted curve at half-maximal effect; % is scaled to controls: 0 for no effect and ±100 for the full control effect; nearly all actives have a fitted effect of over 40% in size
Target sequence (Q9NUW8 whole entry, looked up): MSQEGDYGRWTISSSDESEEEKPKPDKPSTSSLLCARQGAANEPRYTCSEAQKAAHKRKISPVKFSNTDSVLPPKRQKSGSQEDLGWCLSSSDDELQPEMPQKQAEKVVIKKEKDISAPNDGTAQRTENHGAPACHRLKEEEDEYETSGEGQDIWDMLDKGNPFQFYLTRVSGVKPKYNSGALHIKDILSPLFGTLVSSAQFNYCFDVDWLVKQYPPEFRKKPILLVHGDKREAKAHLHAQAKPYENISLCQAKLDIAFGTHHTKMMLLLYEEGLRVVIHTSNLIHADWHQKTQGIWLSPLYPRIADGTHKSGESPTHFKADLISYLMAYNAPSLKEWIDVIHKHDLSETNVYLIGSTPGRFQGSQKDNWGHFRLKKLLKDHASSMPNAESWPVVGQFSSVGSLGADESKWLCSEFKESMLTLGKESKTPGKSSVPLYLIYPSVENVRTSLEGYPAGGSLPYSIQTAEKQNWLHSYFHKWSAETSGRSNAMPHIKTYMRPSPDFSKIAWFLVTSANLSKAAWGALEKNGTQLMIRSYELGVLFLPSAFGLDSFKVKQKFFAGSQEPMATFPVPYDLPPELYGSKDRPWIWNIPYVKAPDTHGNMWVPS
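Enzyme-compound mixtures sat 15 min at room temperature, followed by a 5 min reaction with 15 nM final substrate and 10 min with AlphaScreen beads. Recombinant human Tdp1 was used at 1 nM final.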
HepG2 viability: qHTS for Inhibitors of TGF-b: Cytotox Counterscreen; AID 588856, 2011; HepG2 CAGA-GFP viability, ATP luminescence, 18 h; Potency, µM (top dose mostly 46.1 µM), for the others: top-dose activity change, negative = cytotoxicity, most hits filed as cytotoxic; hit rate 0.76% among 410,000; also: potency is read from the fitted curve at half-maximal effect
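HepG2 CAGA-GFP cells (1000/well, DMEM with 1% FBS) received compound, then TGF-beta at 500 pg/mL final, and were incubated 18 hours at 37 degrees C. Viability was read by CellTiter-Glo luminescence. Media-only wells were set as complete cell-killing and DMSO as no toxicity.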
Active calls of the source: *; i = inactive; u = inconclusive; x = no result shown; [ ] = dose if it differs, or a comment. Sampled rows, rich in hits. Any-hit rate of the full collection: about 18%. Unless noted, calls follow the shape of the dose curve; as a rule, active = well fitted curve in the direction sought with a large enough effect; inconclusive = small, poorly fitted or top-dose-only effect, or another doubt; inactive = no such curve, though single readings can be large; an effect the other way counts as inactive or inconclusive.

SMILES	TDP1 cell CPT	IL-1B inflam inh	TDP1 cell noCPT	TGFb SMAD3 inh	TDP1 inh	HepG2 viability
CC1SCC(NC(=O)c2cccc(Cl)c2)CS1 (configuration not stated)	15µM*	7	12µM*	-8%	x	-54%
CCCc1cnc(Nc2nc(C(N)Cc3ccc(OC)cc3)cs2)nc1 (configuration not stated)	u	u	u	u	x	11µM*
C[C@@H]1O[C@@H](OC[C@@H]2O[C@H](Oc3c(-c4ccc(O)cc4)oc4cc(O)cc(O)c4c3=O)[C@@H](O)[C@H](O)[C@H]2O)[C@H](O)[C@H](O)[C@H]1O	-2%	43	8%	4%	6%	1%
O=C(CSC1=NS(=O)(=O)c2ccccc2N1)Nc1cccc(F)c1	2%	15	-3%	3%	x	2%
COc1ccc(-c2cc3ccc(O)cc3oc2=O)cc1OC	4%	7	3%	9%	79µM*	-5%
COC(CNC(=O)c1cccc2c1C(=O)N(Cc1cccnc1)C2)OC	4%	-19	-21%	1%	5%	-6%
CN(C)[C@H]1C(=O)C(C(=O)NCN2CCCC2)=C(O)[C@]2(O)C(=O)C3=C(O)c4c(O)cccc4[C@](C)(O)[C@H]3C[C@H]12	x	x	x	x	0.2µM*	x
COc1ccc(CNC(=O)c2cnc(N3CCCC3)nc2C)c(OC)c1	4%	x	-5%	-20%	4%	-15%
Cc1ccc(NS(=O)(=O)c2ccc(NC(=O)c3cccs3)cc2)c(C)c1	u	1	u	0%	-3%	12%
Cc1ccc(S(=O)(=O)NCCN2CCOCC2)c(C)c1C	5%	3	-6%	0%	-3%	-1%
COc1cc(C2CC(=O)c3cnc(N4CCN(CCO)CC4)nc3C2)cc(OC)c1OC (configuration not stated)	x	x	x	4%	1%	-23%
COc1ccccc1N1CCN(C2CCCCC2NS(=O)(=O)c2ccc(Cl)cc2)CC1 (configuration not stated)	23µM*	-72*	23µM*	-29%	1%	-43%
COc1cc(CNCCO)ccc1OCCc1ccccc1	u	-18	26µM*	1%	7%	-3%
O=C(C1CCN(S(=O)(=O)c2ccccc2)CC1)N1CCC1	-4%	1	-15%	13%	0%	8%
Cc1cnc(C)c(-c2cccc3c2OC(CNC(=O)C[C@@H]2C[C@@H](C)NC(=S)N2)C3)n1 (some centres not stated)	2%[9.04 µM]	x	0%	x	x	x
OC(CNCc1ccco1)COc1ccccc1 (configuration not stated)	1.2µM*	7	-41%	10%	3%	-56%
COc1ccc2cc(CN(CC3CCCO3)C(=O)Nc3ccccc3)c(=O)[nH]c2c1 (configuration not stated)	u	u	-13%	4%	-3%	-2%
COc1ccc(C)cc1NC(=O)Cn1c(=O)n(Cc2nc(C)no2)c(=O)c2ccccc21	-26%	x	u	-11%	3%	-10%
O=C(NCCN1C(=O)S/C(=C\c2ccc(Cl)c([N+](=O)[O-])c2)C1=O)C1=COCCO1	21µM*	-103*	8.2µM*	18µM*	2%[0.505 µM]	22µM*
Fc1cccc(CSc2ccc(-c3ccc4c(c3)OCO4)nn2)c1	0%	-2	-5%	-29%	3%	5%
CCCCC[C@H](O)/C=C/[C@H]1[C@H](O)CC(O)[C@@H]1C/C=C\CCCC(=O)O (some centres not stated)	x	x	x	x	9%	x
[O-]/[N+](=C/c1ccc(F)cc1)c1ccc(Cl)cc1	16µM*	7	9.2µM*	-13%	7%	-19%
O=[N+]([O-])c1ccc(CSC2=NCCN2)cc1	21µM*	u	21µM*	-30%	x	-34%
COc1ccc(C2CN=NC23CCc2ccccc2C3=O)cc1 (configuration not stated)	u	87	23µM*	-22%	-1%	2%
CCc1cccc2c(C(=O)C(NCCOC)c3ccccc3)c[nH]c12 (configuration not stated)	u	-23	12µM*	-7%	0%	-20%
SMILES	TDP1 cell CPT	IL-1B inflam inh	TDP1 cell noCPT	TGFb SMAD3 inh	TDP1 inh	HepG2 viability
COc1ccc(S(=O)(=O)NCc2ccc(C(=O)NCCCN3CCCC(C)C3)cc2)cc1 (configuration not stated)	u	-52*	-11%	17%	1%	-7%
C#CCNC(=O)C[C@@H]1C[C@@]2(C(=O)OCC)CCC=C2N(Cc2ccc(Cl)cc2Cl)C1=O	u	11	23µM*	x	x	x
CCN1C(=O)C(=CC=CN(C)c2ccccc2)SC1=S	u	-13	u	30%	x	0%
C=CCNCCOCCOc1ccc(Cl)cc1C(C)(C)C	18µM*	-53*	26µM*	u	1%	-39%
COc1ccc(OC)c(CN2CCN(C(=O)c3ccc(S(=O)(=O)N4CCCCCC4)cc3)CC2)c1	u	u	21µM*	-3%	x	-21%
COCC1CCCCN1C(=O)c1ccc(OC2CCN(Cc3ccccn3)CC2)cc1 (configuration not stated)	10%	i	-7%	6%	5%[56.1 µM]	-2%
CCCNC(=O)c1ccc(N2CCC3(CC2)CC(c2cccc(Br)c2)=NO3)c(NC(=O)c2cccc(C)c2)c1	u	-8	u	10%	-2%	1%
O=C1NC(c2cccc(Cl)c2)Oc2ccccc21 (configuration not stated)	1%	-8	4%	-1%	x	-2%
CCOCCCNCc1ccc(OC)cc1	-27%	-16	-9%	3%	-8%	0%
COc1ccc(-c2csc(NC(=O)CCCc3nc4ccccc4c(=O)[nH]3)n2)cc1OC	u	-24	u	-18%	5%[0.505 µM]	-19%
COc1cc(CNc2nnnn2C)ccc1OCc1ccc(F)cc1Cl	0%	14	u	2%	-9%	1%
O=C(CN1CCCCC1)Nc1nc(-c2ccc(F)c(F)c2)cs1	u	-10	u	-1%	0%	-3%
O=C(c1ccc(Oc2ccc([N+](=O)[O-])cc2)cc1)N1CCCCCC1	u	-78*	u	u	7%	-19%
CCOCCCNC(=S)NCCCNc1nc2c(C)c(C)ccc2cc1C#N	u	-95*	u	u	2%	-54%

Screening results from PubChem.
